Test results taken from PubChem BioAssay (NCI).
About 83,000 compounds went through this panel and 20% of them were active in at least one assay; those are over-represented in the sample as a whole.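 Interpretation: 100, growth as untreated; towards 0, rising growth inhibition; 0, no net growth; 0 to -100, cell death. Compounds scoring below 10 were considered active.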 A number with no mark means an inactive call. Active and inactive are the calls of the source.

How the values were obtained:
Test in all cases: NCI-60 one-dose screen, 48 h (100 = growth as untreated, 0 = no growth, -100 = all killed)
Settings in all cases: 10 µM unless noted
SK-MEL-2 melanoma = tested on: SK-MEL-2 melanoma
EKVX NSCLC = tested on: EKVX NSCLC
SN12C renal = tested on: SN12C renal
UO-31 renal = tested on: UO-31 renal
TK-10 renal = tested on: TK-10 renal
ACHN renal = tested on: ACHN renal
CAKI-1 renal = tested on: CAKI-1 renal
A498 renal = tested on: A498 renal
CCRF-CEM leukemia = tested on: CCRF-CEM leukemia
MOLT-4 leukemia = tested on: MOLT-4 leukemia

Row | SMILES | growth (SK-MEL-2 melanoma) | growth (EKVX NSCLC) | growth (SN12C renal) | growth (UO-31 renal) | growth (TK-10 renal) | growth (ACHN renal) | growth (CAKI-1 renal) | growth (A498 renal) | growth (CCRF-CEM leukemia) | growth (MOLT-4 leukemia)
1 | Cc1cc(N(CCCNc2ccnc3cc(Cl)ccc23)Cc2ccccn2)nc(N2CCCC2)n1 | 99.8% | 76.3% | 64.4% | 53.8% | 136% | 93.5% | 76.5% | 95.1% | 53.9% | 
2 | C#C[C@]1(O)CC[C@H]2[C@@H]3CC=C4c5sc(N=C(N)N)nc5CC[C@]4(C)[C@H]3CC[C@@]21C | -13.4% (active) | 12.7% | -56% (active) | -77.7% (active) | 13.4% | -6.84% (active) | -19.9% (active) | -90.8% (active) |  | 
3 | Cc1cnc(Nc2ccc(OCCN3CCCC3)cc2)nc1NCc1ccco1 | 97.9% | 71.5% | 68.5% | 47.8% | 79.4% | 79.4% | 62.5% | 71.5% |  | 
4 | CC(C)c1ccc(C(=O)OC(=O)c2ccc(C(C)C)cc2)cc1 | 92.4% | 99.7% | 98.7% | 83.9% | 98.2% | 96% | 67.7% | 92.1% | 66.8% | 
5 | C=C(C)[C@@H]1CC[C@]2(CNCCO)CC[C@]3(C)[C@H](CC[C@@H]4[C@@]5(C)CCC(N)[C@@](C)(CO)[C@@H]5CC[C@]43C)[C@@H]12 (stereo partly specified) | -19% (active) | 40% | -11.4% (active) | 66.1% | -47.4% (active) | 54.4% | 71.2% | 78.1% | -38.7% (active) | 
6 | Cc1cc(N2CCCCC2)nc(N(CCNc2ccnc3cc(Cl)ccc23)Cc2ccccn2)n1 | 79.9% | 53.7% | 62.3% | 23.7% | 83.8% | 62% | 54.1% | 37.7% | 31.8% | 
7 | O=C(NCc1cccnc1)c1cc(-c2csc3c(=O)cc(N4CCOCC4)oc23)cc2c1OCCO2 | 51.1% | 62.5% | 41.7% | 30.3% | 14.1% | 34.5% | 31.1% | 39.9% | 39.6% | 
8 | N#Cc1c(N)nc2c(nnn2-c2cccc(Br)c2)c1N | 103% | 43.6% | 93.4% | 72.8% | 119% | 99% | 98.1% | 105% | 97.9% | 
9 | O=[N+]([O-])c1ccccc1C(O)Cc1ccc2ccccc2n1 (stereo unspecified) | 108% | 83.8% | 95.2% | 66.6% | 148% | 85.9% | 88% | 68% | -50.2% (active) | 
10 | COc1ccc(-n2ncn(CCCCCCn3cnn(-c4ccc(OC)cc4)c3=O)c2=O)cc1 | 89.5% | 85.8% | 90.6% | 72.5% | 118% | 87.5% | 87.4% | 101% | 87.8% | 
11 | CS(=O)(=O)c1ccc(N/N=C/c2c(-c3ccc(S(C)(=O)=O)cc3)[nH]c3ccc(F)cc23)cc1 | 3.8% (active) | 64.2% | 36.2% | 53.8% | 35.2% | 48.2% | 57.5% | 25.9% | 4.8% (active) | -1.41% (active)
12 | Cc1c(C(=O)O[C@H]2[C@@H]3[C@H](C)CC[C@H]3[C@]3(C)O[C@@]2(C2CCCCC2)C[C@H]3OC(=O)CO)ccc2ccccc12 | 40.3% | 41.8% | -1.88% (active) | -11.7% (active) | 59.8% | -36.4% (active) | 0.73% (active) | -76.6% (active) | -4.66% (active) | 
13 | COc1c(C)cnc(CSc2nc(-c3ccc(C)cc3)cn2-c2ccc(Cl)cc2)c1C | 83% | 92.1% | 94.4% | 63.2% | 101% | 98.9% | 91.1% | 93.9% | 99.8% | 73.5%
14 | Cc1c2c(cn1Cc1ccccc1)CCc1cn[nH]c1-2 | 96.4% | 99.1% | 98.3% | 75.2% | 118% | 99.6% | 84.1% | 108% | 77% | 85.1%
15 | Cc1ccc(C)c2c1C(=O)OC2=O | 84.6% | 105% | 97.9% | 79.1% | 102% | 98.8% | 99.4% | 101% | 102% | 3.4% (active)
16 | CCc1nc2ccccc2[nH]1 | 127% | 112% | 95.6% | 80.1% | 118% | 108% | 109% | 96.1% | 98.8% | 97.5%
17 | Nc1c(-c2nc3ccc(Br)cc3c(=O)[nH]2)nnn1-c1ccccc1 | 94.6% | 101% | 95.5% | 106% | 84.3% | 71.6% | 103% | 87.4% | 93.3% | 85.1%
18 | C/C(=N\NC(=O)Cn1c(-c2ccc(S(C)(=O)=O)cc2)nc2cc(Cl)ccc21)c1ccc(Cl)cc1 | 91.1% | 76.6% | 84% | 62.7% | 101% | 85.8% | 74% | 89.8% | 76.2% | 61.5%
19 | C=C1C(=O)O[C@H]2[C@H]1CC/C(COC(=O)/C=C\C(=O)NCc1ccc(Cn3c(=O)sn(CCCC)c3=O)cc1)=C\CC[C@@]1(C)O[C@@H]21 | -54.2% (active) | -48% (active) | -93% (active) | -100% (active) | -76.9% (active) | -100% (active) | -78.8% (active) | 11.2% | -26.1% (active) | -17.4% (active)
20 | Nc1nc(I)c2ncn(C3OC(CO)C(O)C3O)c2n1 (stereo unspecified) | 159% | 96.6% | 100% | 96% | 134% | 111% | 9.47% (active) | 103% | 116% | 109%
21 | CSc1ncc(C)c(Nc2ccc(Cl)cc2)n1 | 103% | 77.4% | 102% | 76.4% | 95.6% | 103% | 91% | 88.5% | 96.5% | 82.5%
22 | C=C1C(=O)O[C@H]2[C@H]1CC/C(COC(=O)NCc1ccc(Cn3c(=O)sn(CCCCl)c3=O)cc1)=C\CC[C@@]1(C)O[C@@H]21 | 49% | 57.1% | 18.5% | 11% | -65.2% (active) | -57.7% (active) | 27.7% | 104% | -38% (active) | 
23 | Cc1cc(C)on1 | 99.6% | 99.2% | 99.6% | 84.5% | 103% | 104% | 98.4% | 121% | 96% | 92.3%
24 | COc1cc(C(=O)/C=C/c2c(C(F)(F)F)nc3ccccn23)cc(OC)c1OC | -49.3% (active) | -0.4% (active) | 3.89% (active) | -71.1% (active) | 11.2% | -78.7% (active) | -25.5% (active) | 8.53% (active) | 5.58% (active) | 4.22% (active)
25 | O=C1CC(c2ccc3c(c2)OCO3)Nc2cc3c(cc21)OCO3 (stereo unspecified) | 11.7% | 36.2% | 22.7% | 52.6% | 34.6% | 45.8% | 43.4% | -17.4% (active) | 9.73% (active) | 26%
26 | c1ccc([P+](CCCc2n(Cc3ccc4ccccc4c3)c3ccccc3[n+]2Cc2ccc3ccccc3c2)(c2ccccc2)c2ccccc2)cc1 | 100% | 59.4% | 55% | 61.2% | 89.2% | 81.4% | 79.9% | 67.2% | 43.2% | 57.6%
27 | CCCCN(Cc1ccc(C(=O)NO)cc1)C(=O)Nc1ccc(OCCCCCCCCCn2cc(CCCCC(=O)N[C@H](C(=O)N3C[C@H](O)C[C@H]3C(=O)NCc3ccc(-c4scnc4C)cc3)C(C)(C)C)nn2)cc1 | 90.6% | 72.1% | 31% | 70.8% | 87.6% | 105% | 61.7% | 66.5% | 13% | 14.5%
